FEN1 inh-1 = human FEN1 inhibition | Recombinant FEN1 flap cleavage, fluorescence, 15 min | P39748 | Potency, µM (titrated, usually from 114 µM), for inactives: at the top dose activity change, negative = inhibition, actives largely listed as inhibitors | hit rate 0.35% among 390,000 | AID 588795; also: % is scaled to controls: 0 for no effect and ±100 for the full control effect; nearly all actives have a fitted effect of over 65% in size
Target sequence (P39748 whole entry, looked up): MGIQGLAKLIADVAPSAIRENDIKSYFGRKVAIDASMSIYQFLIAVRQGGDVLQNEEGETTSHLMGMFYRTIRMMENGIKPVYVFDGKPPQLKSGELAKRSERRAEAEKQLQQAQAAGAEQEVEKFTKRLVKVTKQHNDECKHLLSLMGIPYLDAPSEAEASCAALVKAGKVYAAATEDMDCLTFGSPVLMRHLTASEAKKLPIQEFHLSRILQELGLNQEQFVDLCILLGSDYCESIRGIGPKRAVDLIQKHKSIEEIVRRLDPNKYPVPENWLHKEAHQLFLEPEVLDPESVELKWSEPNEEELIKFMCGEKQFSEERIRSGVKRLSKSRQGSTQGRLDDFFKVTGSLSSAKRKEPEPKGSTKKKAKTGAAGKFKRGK
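Concentration–response screening of FEN1 (10 nM): 15 min compound preincubation at room temperature, reaction started with 50 nM substrate and read at 0 and 15 min. Corrected, normalized data were fitted by a four-parameter Hill equation.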
WRN helicase inh-1 = WRN helicase (human) inhibition; hit rate 0.46% among 360,000; Potency, µM (titrated, usually from 114 µM), for the others: at the highest dose activity change, negative = inhibition, actives largely listed as inhibitors; Q14191; WRN helicase unwinding, fluorescent forked duplex, kinetic; also: % is scaled to controls: 0 for no effect and ±100 for the full control effect; nearly all actives have a fitted effect of over 55% in size
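Screening of the MLSMR collection measured strand separation of a quenched forked DNA duplex (100 nM) by 20 nM WRN with 2 mM ATP, all final. Compounds were preincubated with enzyme 15 min at room temperature.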
RECQ1 inh-1 = blocks DNA unwinding by human RECQ1. P46063. RECQ1 DNA unwinding, red fluorescence kinetic read. Potency, µM (top dose mostly 57.3 µM), without a hit: at the highest dose activity, negative = inhibition, most hits filed as inhibitors. hit rate 0.54% among 240,000. AID 2549;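 also: plate controls were vehicle for no effect and no enzyme for full effect; nearly all actives have a fitted effect of over 30% in size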
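RECQ1T1 50 nM; forked duplex (20 bp + 30-nt ss tails) 200 nM, ATP 2 mM final; pH 8.0, 2 mM MgCl2, 2.5 ug/ml poly(dI-dC); 15 min compound preincubation; discontinuous kinetic read over 2 h at RT.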
APE1 inh-1 = APE1 (human) endonuclease inhibition | P27695 | recombinant APE1, TAMRA/BHQ-2 abasic DNA cleavage fluorescence | Potency, µM (highest dose often 65.8 µM), without a hit: top-dose activity change, negative = inhibition, hits mostly inhibitors | hit rate 0.35% among 350,000 | AID 2517;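 also: plate controls were vehicle for no effect and reference inhibitor for full effect; nearly all actives have a fitted effect of over 55% in size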
Target sequence (P27695 whole entry, looked up): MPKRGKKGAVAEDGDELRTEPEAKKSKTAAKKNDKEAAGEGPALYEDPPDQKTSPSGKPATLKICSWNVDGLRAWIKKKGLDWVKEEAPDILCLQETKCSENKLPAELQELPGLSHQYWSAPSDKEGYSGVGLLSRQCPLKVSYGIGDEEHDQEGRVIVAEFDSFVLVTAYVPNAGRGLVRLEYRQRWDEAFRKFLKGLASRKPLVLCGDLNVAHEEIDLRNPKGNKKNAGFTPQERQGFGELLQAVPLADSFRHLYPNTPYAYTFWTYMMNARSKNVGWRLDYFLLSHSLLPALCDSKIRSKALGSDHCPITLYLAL
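Incision of a quenched TAMRA/BHQ-2 THF abasic-site duplex (50 nM) by 0.75 nM APE1, after 15 min compound preincubation, measured as fluorescence increase over three 60 s reads. Values normalized to buffer, DMSO and NSC13755 control wells.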
BLM helicase inh-1 = Bloom syndrome helicase (human) inhibition. recombinant BLM DNA unwinding, fluorescence dequenching. Potency, µM (series often up to 56.1 µM), for the others: top-dose activity change, negative = inhibition, actives largely listed as inhibitors. hit rate 0.2% among 350,000. AID 2528;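 also: plate controls were vehicle for no effect and no enzyme for full effect; nearly all actives have a fitted effect of over 35% in size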
DNA dye displace = counter-screen for APE1 inhibitors: DNA dye displacement. shares compounds with APE1 inh-1. DNA fluorescent dye displacement counterscreen, fluorescence. Potency, µM (highest dose often 28.5 µM), for inactives: at the highest dose activity change, negative = inhibition, hits mostly inhibitors. hit rate 7% among 480. AID 2564;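 also: loss of thiazole orange fluorescence as the dye is displaced from duplex DNA; 0% = ThO with dsDNA and no compound and -100% = ThO without dsDNA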
EndoIV counter = Endo IV (E. coli) inhibition counter-screen. shares compounds with APE1 inh-1. hit rate 4% among 560. AID 2565. Potency, µM (highest dose often 27.1 µM), without a hit: at the top dose activity change, negative = inhibition, hits mostly inhibitors. E. coli Endo IV, fluorogenic AP-site DNA cleavage;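 also: plate controls were uninhibited enzyme wells for no effect and no enzyme buffer wells for full effect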
APE1 inh-2 = APE1 (human) endonuclease inhibition, confirmation; hit rate 44% among 750; shares compounds with APE1 inh-1; purified APE1, fluorogenic abasic-site DNA cleavage; AID 2572; Potency, µM (top dose mostly 57.1 µM), without a hit: at the highest dose activity change, negative = inhibition, hits mostly inhibitors; also: % is scaled to controls: 0 for no effect and ±100 for the full control effect; nearly all actives have a fitted effect of over 30% in size
APE1 FP inh = APE1 (human) DNA binding inhibition, fluorescence polarization. shares compounds with APE1 inh-1. APE1 binding to TAMRA-labelled double-stranded DNA, fluorescence polarization displacement. Potency, µM (titrated, usually from 28.5 µM), for the others: top-dose activity, negative = inhibition, actives largely listed as inhibitors. hit rate 7% among 480. AID 2573; also: % is scaled to controls: 0 for no effect and ±100 for the full control effect
BLM inh = BLM (human) helicase inhibition, confirmation. shares compounds with BLM helicase inh-1. BLM DNA unwinding, fluorescence quenching, biochemical. Potency, µM, for the others: max response, negative = inhibition, usual class: inhibitors. hit rate 40% among 220. AID 2585;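 also: strand separation dequenches TAMRA so unwinding raises red fluorescence; series mostly up to about 69 µM; % is scaled to controls: 0 for no effect and ±100 for the full control effect; nearly all actives have a fitted effect of over 45% in size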
RECQ1 inh conf = confirmation of human RECQ1 helicase inhibitors; shares compounds with RECQ1 inh-1; RECQ1 helicase DNA unwinding, fluorescence; Potency, µM (top dose mostly 229 µM), inactives show at the top dose activity change, negative = inhibition, usual class: inhibitors; hit rate 28% among 610; AID 2708; also: % is scaled to controls: 0 for no effect and ±100 for the full control effect; nearly all actives have a fitted effect of over 45% in size
ADP FP counter = displaces ADP in a fluorescence polarization counter-screen for RECQ1 hits; Potency, µM (highest dose often 228 µM), inactives show at the top dose activity change, negative = inhibition, most hits filed as inhibitors; hit rate 27% among 530; shares compounds with RECQ1 inh-1; ADP fluorescence polarization displacement counterscreen; also: % is scaled to controls: 0 for no effect and ±100 for the full control effect; nearly all actives have a fitted effect of over 45% in size
RECQ1 inh-2 = confirmation of human RECQ1 helicase inhibitors; AID 504841; hit rate 15% among 1,100; shares compounds with RECQ1 inh-1; Potency, µM (doses to about 119 µM), without a hit: at the highest dose activity, negative = inhibition, hits mostly inhibitors; recombinant RECQ1 DNA unwinding, red fluorescence; also: % is scaled to controls: 0 for no effect and ±100 for the full control effect; nearly all actives have a fitted effect of over 50% in size
FEN1 inh-2 = FEN1 inhibition, cherry-pick retest | shares compounds with FEN1 inh-1 | FEN1 flap cleavage, TAMRA/BHQ2 fluorogenic DNA substrate | Potency, µM, hits mostly inhibitors | hit rate 79% among 880 | AID 720498; also: nearly all actives have a fitted effect of over 60% in size
WRN helicase inh-2 = WRN helicase inhibition, cherry-pick retest; shares compounds with WRN helicase inh-1; WRN helicase DNA unwinding, fluorescence kinetic; Potency, µM (doses to about 57.1 µM), without a hit: at the highest dose activity, negative = inhibition, usual class: inhibitors; hit rate 63% among 610; AID 720497; also: nearly all actives have a fitted effect of over 65% in size
TO DNA binding = DNA binding via thiazole orange displacement; thiazole orange DNA binding displacement, fluorescence; shares compounds with WRN helicase inh-1; AID 720499; hit rate 10% among 610; Potency, µM (doses to about 57.1 µM), inactives show at the top dose activity change, negative = inhibition, most hits filed as inhibitors;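 also: drop in dye fluorescence marks compound binding to DNA; % is scaled to controls: 0 for no effect and ±100 for the full control effect; nearly all actives have a fitted effect of over 60% in size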
BLM helicase inh-2 = BLM helicase inhibition, WRN selectivity check. shares compounds with WRN helicase inh-1. Recombinant BLM helicase DNA unwinding, red fluorescence. Potency, µM (titrated, usually from 57.1 µM), inactives show at the top dose activity change, negative = inhibition, most hits filed as inhibitors. hit rate 60% among 610; also: nearly all actives have a fitted effect of over 60% in size
Starred values were filed as active, the others as inactive; i = inactive; u = inconclusive; x = no result given; ! = a repeat was not active; [ ] = remark or other dose. Shown are actives, neighbours in structure and some others; about 0.87% of the full set was active somewhere. Calls follow the shape of the dose curve; as a rule, active = well fitted curve in the direction sought with a large enough effect; inconclusive = small, poorly fitted or top-dose-only effect, or another doubt; inactive = no such curve, though single readings can be large; an effect the other way counts as inactive or inconclusive. Potency is read from the fitted curve at half-maximal effect.

SMILES	FEN1 inh-1	WRN helicase inh-1	RECQ1 inh-1	APE1 inh-1	BLM helicase inh-1	DNA dye displace	EndoIV counter	APE1 inh-2	APE1 FP inh	WRN helicase inh-2	TO DNA binding	BLM helicase inh-2	others
Nc1nonc1-c1nc2ccccc2n1CC(=O)N/N=C/c1ccc(-c2cccc(C(=O)O)c2)o1	44.7µM*	39.8µM*	-21.2%	u	u	-4.3%	-1.9%	12.6µM*	-3.9%	24.1µM*	u	24.1µM*	FEN1 inh-2=37.9*
O=C(Nc1ccc2nc(-c3ccco3)c(-c3ccco3)nc2c1)N1CCN(c2ccccn2)CC1	u	17.8µM*	-1.2%	8.3%	4.47µM*	x	x	x	x	x	x	x	BLM inh=u
COc1cccc(N2CCN(C(=O)c3cnc4c(-c5ccc(F)cc5)c(C)nn4c3C)CC2)c1	-15.2%	x	x	x	-6.8%	x	x	x	x	x	x	x
COc1ccc(NC(=O)c2cc3c(-c4ccc(OC)c(OC)c4)nn(C)c3s2)cc1OC	11.2µM*	11.9µM*	18.1%	u	u	9.0%	11.2µM*	12.6µM*	-4.1%	13.6µM*	-9.5%	13.6µM*	FEN1 inh-2=10.7*
O=C(NC1CC1)c1cc(-c2ccco2)nc2ccccc12	u	20µM*	20µM*	11.2µM*	14.1µM*	u	u	25.1µM*	223.8%	6.07µM*	u	0.961µM*	BLM inh=20.4µM*;RECQ1 inh conf=20µM*;ADP FP counter=56.2µM*
COc1ccc2cc3cc(C(=O)NCc4cccs4)oc3nc2c1	u	39.8µM*	-6.8%	0.6%	-23.2%	x	x	-11.5%	x	24.1µM*	1.6%	15.2µM*
COC(=O)c1ccccc1NC(=O)c1noc2c1CCC2	u	u	u	u	u	u	24.5%	11.2µM*	u	17.1µM*	-20.0%	4.82µM*	RECQ1 inh-2=u
O=c1[nH][nH]c2c(N=Cc3ccccc3O)ccc(F)c12	17.8µM*	14.1µM*	u	8.91µM*	28.2µM*	x	x	x	x	x	x	x	BLM inh=u
Cc1cc(/C=C2\C(=N)N3N=C(c4ccco4)SC3=NC2=O)c(C)n1Cc1ccccc1	u	u	u	-5.0%	-23.5%	x	x	x	x	x	x	x	RECQ1 inh-2=u;FEN1 inh-2=u
C=C1CC[C@@H]2[C@](C)(CC[C@@H](O)[C@]2(C)CO)[C@@H]1C/C=C1/C(=O)OC[C@H]1O	x	x	x	x	x	x	x	x	x	x	x	x	BLM inh=5.5%
C/C(=N\NC(=O)c1ccc2nc[nH]c2c1)c1ccc([N+](=O)[O-])cc1	x	x	-4.9%	3.5%	5.4%	x	x	-22.3%	x	x	x	x
COc1ccc2nc(C)cc(SCC(=O)N/N=C/c3ccc(O)c(O)c3)c2c1	u	14.1µM*	u	u	-13.0%	u	114.7%	7.94µM*	3.3%	4.82µM*	u	6.07µM*
COc1cc(C)c2ccccc2n1	-2.9%	x	x	x	x	x	x	x	x	x	x	x
COC(=O)c1ccc(N2NC(=O)/C(=C/c3ccc(-c4ccc(Cl)c(C(=O)O)c4)o3)C2=O)cc1	u	35.5µM*	u	25.1µM*	-10.1%	6.31µM*	-7.2%	u	0.3%	17.1µM*	u	21.5µM*
Cc1ccc2[nH]cc(C(O)c3c[nH]c4ccc(C)cc34)c2c1	-14.3%	x	x	x	x	x	x	x	x	x	x	x
CC(C)NC[C@@H](O)COc1cccc2ccccc12	9.9%	-5.1%	2.3%	11.7%	25.9%	x	-4.9%[57.1 µM]	-15.1%	x	x	x	x
Cc1cccc(C(=O)N=c2c(C#N)cc3c(=O)n4cccc(C)c4nc3n2Cc2ccco2)c1	-14.8%	25.1µM*!	u	u	-27.0%	x	x	-33.0%	x	24.1µM*	-29.1%	u	RECQ1 inh-2=-20.1%
CCCCN(CCCC)CCNC(=O)Cn1nc(CC)n2c(cc3sc(C)cc32)c1=O	-18.3%	x	x	x	2.6%	x	x	x	x	x	x	x
CCn1cc(C(=O)O)c(=O)c2cc(F)c(N3CCN(S(=O)(=O)c4ccc(NC(=O)OC)cc4)CC3)cc21	u	u	2.9%	3.4%	-3.7%	x	x	-28.1%	x	x	x	x
COc1cccc2c(SCC(=O)N/N=C/c3ccc(O)c(O)c3)cc(C)nc12	u	20µM*	25.1µM*	8.91µM*	u	-25.7%	93.1%	5.01µM*	-7.3%	4.82µM*	u	4.82µM*
Cc1ccc(CSc2nnc(SCC(=O)N/N=C/c3c[nH]c4ccccc34)s2)cc1	u	u	u	9.2%	-13.9%	x	x	-24.4%	x	x	x	x

Compound activity from PubChem.
